In test [1] the target is Calcium-dependent protein kinase 1 (Plasmodium falciparum (isolate 3D7)) (UniProt P62344). In words: PfCDPK1 kinase inhibitors, biochemical, TCAMS library (AID 1159585; cut-off not given, nearly all actives have IC50 up to about 0.98 µM;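 note: inhibitors leave more ATP so luminescence rises with inhibition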). Conditions: recombinant PfCDPK1, Kinase-Glo ATP depletion luminescence.
Test [2] addresses Plasmodium falciparum protein kinase 6 (PK6, PF3D7_1337100) (UniProt Q8IDW1). In words: PfPK6 kinase inhibitors, biochemical, TCAMS library (AID 1159586). Conditions: recombinant PfPK6, Kinase-Glo ATP depletion luminescence.
Test [3] concerns the target Protein kinase 7 (PK7), Plasmodium falciparum 3D7 (PF3D7_0213400) (UniProt Q7YTF7). In words: inhibition of Plasmodium PK7 catalytic activity – biochemical, TCAMS antimalarial set, Kinase-Glo luminescence (AID 1159587). The following applies: recombinant PfPK7, Kinase-Glo ATP depletion luminescence.
Test [4] deals with Calcium-dependent protein kinase 4 (Plasmodium falciparum (isolate 3D7)) (UniProt Q8IBS5). Kind of test: PfCDPK4 kinase inhibitors, biochemical, TCAMS library (AID 1159588; cut-off not given, nearly all actives have IC50 up to about 0.91 µM). The following applies: recombinant PfCDPK4, Kinase-Glo ATP depletion luminescence.
Calcium-dependent protein kinase 4 (Plasmodium falciparum (isolate 3D7)), sequence (Q8IBS5 whole entry, looked up): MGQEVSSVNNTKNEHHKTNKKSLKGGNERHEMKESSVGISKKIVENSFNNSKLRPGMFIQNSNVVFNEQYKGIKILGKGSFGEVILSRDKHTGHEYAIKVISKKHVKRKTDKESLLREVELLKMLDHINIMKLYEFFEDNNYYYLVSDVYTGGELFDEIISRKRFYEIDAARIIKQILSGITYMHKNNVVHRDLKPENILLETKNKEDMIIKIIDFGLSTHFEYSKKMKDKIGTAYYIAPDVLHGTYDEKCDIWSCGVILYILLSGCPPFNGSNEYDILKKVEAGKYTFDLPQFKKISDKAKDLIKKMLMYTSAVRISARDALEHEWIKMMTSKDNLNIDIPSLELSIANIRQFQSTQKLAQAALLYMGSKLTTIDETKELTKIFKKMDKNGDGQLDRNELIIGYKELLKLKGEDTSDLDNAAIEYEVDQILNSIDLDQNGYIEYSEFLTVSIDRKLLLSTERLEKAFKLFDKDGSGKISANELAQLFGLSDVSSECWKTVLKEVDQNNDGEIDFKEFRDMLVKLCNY
Test [5] has as its target ATP-dependent translocase ABCB1 (Homo sapiens) (UniProt P08183). Kind of test: MDR1 (ABCB1) efflux transporter inhibition, cell-based (AID 377; in the data active = fluorescence slope change above about 50%). Conditions: MDR1-expressing cells, fluorescent substrate accumulation slope; stronger effect = higher value; concentration not given here.
A short description of test [6]: hESC survival regulators, cell-based (AID 493140).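 Note: cells exposed to compounds for four days before counting.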 Conditions: human embryonic stem cell survival screen; stronger effect = higher value.
The nature of test [7]: liver-stage malaria parasite growth inhibition, primary screen, cell-based, HepG2, luciferase luminescence, HepG2 viability (AID 624349; in the data active = parasite load remaining mostly below about 12%, no sharp cut-off; inactive = mostly above about 10%;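 note: 100% = mean of DMSO negative control wells on the same plate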). The following applies: P. berghei liver stage in HepG2, luciferase luminescence, concentration not given here; parasite load remaining: stronger effect = lower value; viability: measured here: HepG2 viability without parasites.
Test [8] deals with 6-phosphogluconate dehydrogenase, decarboxylating (Homo sapiens) (UniProt P52209). In words: 6PGD enzyme inhibitors, primary screen, biochemical, human, recombinant enzyme, NADPH absorbance (AID 1159550;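 active = at least 20% inhibition of 6-phosphogluconate dehydrogenase activity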). Conditions: recombinant 6PGD, NADPH absorbance 341 nm; at 10 µM; stronger effect = higher value.
6-phosphogluconate dehydrogenase, decarboxylating (Homo sapiens), sequence (P52209 whole entry, looked up): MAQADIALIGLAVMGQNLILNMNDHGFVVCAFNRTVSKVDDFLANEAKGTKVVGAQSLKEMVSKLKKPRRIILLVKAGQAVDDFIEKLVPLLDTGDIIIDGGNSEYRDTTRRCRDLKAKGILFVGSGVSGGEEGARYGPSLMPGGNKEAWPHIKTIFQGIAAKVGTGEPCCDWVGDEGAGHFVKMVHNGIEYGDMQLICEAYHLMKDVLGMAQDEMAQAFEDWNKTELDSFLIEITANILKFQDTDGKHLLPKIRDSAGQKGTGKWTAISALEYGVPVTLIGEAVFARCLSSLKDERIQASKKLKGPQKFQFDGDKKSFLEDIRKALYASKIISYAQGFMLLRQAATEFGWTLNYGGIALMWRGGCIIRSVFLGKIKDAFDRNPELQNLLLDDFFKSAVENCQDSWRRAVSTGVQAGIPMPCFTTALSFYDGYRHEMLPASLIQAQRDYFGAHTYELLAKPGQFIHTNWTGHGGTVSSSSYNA

Results filed as inconclusive are left out. For some assays here: Potency and affinity values are given separately. Active and inactive are the calls of the source. Unless noted, the rule behind the calls is not given here.

Plasmodium falciparum protein kinase 6 (PK6, PF3D7_1337100), sequence (Q8IDW1 1-305): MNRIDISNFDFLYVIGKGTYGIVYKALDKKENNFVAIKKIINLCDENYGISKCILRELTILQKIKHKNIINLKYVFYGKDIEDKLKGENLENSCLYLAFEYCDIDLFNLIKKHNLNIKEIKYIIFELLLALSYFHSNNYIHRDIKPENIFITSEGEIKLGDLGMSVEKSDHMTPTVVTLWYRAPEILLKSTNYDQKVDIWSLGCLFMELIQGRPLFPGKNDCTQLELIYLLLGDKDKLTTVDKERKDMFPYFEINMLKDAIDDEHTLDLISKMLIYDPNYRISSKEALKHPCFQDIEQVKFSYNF
Calcium-dependent protein kinase 1 (Plasmodium falciparum (isolate 3D7)), sequence (P62344 whole entry, looked up): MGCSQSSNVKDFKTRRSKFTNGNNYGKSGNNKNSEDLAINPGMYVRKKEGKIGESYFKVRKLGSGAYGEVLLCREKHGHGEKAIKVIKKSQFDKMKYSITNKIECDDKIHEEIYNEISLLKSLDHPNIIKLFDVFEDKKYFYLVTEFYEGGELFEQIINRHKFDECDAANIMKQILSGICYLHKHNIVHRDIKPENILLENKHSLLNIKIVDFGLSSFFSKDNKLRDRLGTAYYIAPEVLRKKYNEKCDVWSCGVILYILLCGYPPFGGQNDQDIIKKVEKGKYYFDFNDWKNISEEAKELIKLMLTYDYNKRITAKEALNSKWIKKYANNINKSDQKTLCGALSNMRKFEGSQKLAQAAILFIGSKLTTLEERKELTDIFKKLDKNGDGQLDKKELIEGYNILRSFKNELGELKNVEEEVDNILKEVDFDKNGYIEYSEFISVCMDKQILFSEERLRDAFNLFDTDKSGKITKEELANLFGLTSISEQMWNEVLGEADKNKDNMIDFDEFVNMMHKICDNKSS
Protein kinase 7 (PK7), Plasmodium falciparum 3D7 (PF3D7_0213400), sequence (Q7YTF7 1-343): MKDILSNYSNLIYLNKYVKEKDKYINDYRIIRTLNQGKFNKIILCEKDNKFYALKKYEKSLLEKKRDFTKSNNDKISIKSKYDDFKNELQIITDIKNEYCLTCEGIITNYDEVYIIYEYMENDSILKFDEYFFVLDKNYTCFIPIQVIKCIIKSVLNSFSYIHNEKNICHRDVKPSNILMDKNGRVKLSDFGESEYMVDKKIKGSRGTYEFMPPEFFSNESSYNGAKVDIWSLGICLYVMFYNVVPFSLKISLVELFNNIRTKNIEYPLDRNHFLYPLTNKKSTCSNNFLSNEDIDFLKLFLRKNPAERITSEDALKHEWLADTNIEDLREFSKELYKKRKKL
ATP-dependent translocase ABCB1 (Homo sapiens), sequence (P08183 whole entry, looked up): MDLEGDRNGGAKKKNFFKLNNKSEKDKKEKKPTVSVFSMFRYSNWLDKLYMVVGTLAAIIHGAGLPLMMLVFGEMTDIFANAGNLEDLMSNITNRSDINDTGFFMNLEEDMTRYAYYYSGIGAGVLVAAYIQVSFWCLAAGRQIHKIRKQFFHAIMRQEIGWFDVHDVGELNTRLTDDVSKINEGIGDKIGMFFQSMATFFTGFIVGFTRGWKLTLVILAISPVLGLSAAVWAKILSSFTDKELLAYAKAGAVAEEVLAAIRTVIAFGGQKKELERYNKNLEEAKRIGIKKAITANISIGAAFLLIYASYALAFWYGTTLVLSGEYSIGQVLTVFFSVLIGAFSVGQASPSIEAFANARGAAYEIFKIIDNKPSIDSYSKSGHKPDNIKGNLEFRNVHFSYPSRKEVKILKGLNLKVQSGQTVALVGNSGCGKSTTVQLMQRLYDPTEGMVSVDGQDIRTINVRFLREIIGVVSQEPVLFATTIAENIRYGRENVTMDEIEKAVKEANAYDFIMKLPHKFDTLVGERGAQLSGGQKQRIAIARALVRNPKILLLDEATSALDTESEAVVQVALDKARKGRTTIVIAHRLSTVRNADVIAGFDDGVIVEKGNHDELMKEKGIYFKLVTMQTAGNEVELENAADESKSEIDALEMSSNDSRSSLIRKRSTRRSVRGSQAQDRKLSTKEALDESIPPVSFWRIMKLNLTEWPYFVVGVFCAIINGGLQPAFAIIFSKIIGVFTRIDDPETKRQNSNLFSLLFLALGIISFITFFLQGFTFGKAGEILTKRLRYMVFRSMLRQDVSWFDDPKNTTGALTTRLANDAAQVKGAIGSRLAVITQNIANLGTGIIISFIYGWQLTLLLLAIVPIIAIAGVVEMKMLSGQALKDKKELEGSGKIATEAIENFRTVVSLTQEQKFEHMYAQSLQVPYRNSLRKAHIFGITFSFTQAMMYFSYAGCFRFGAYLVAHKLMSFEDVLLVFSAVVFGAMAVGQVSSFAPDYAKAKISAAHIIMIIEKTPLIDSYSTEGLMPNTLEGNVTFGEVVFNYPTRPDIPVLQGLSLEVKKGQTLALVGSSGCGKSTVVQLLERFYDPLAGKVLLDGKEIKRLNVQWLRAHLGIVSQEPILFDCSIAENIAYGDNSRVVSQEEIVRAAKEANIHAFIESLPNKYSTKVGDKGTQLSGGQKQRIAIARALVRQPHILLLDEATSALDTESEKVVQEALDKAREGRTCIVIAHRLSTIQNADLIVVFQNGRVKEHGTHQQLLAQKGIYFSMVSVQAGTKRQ

Turning to `CN(C)C(=S)N/N=C/c1cccc(O)c1O`, the result in test [1], in test [2], in test [3] and in test [4] was inactive.

Consider `COc1cc(/C=C(\C2=NC(=O)CS2)c2nc3cccnc3n2C)ccc1O`, for which the outcome in test [1], in test [2], in test [3] and in test [4] was inactive.

On to `O=C(Cc1ccc[n+]([O-])c1)Nc1ccc(-c2cccc(-c3nc4ccc(C(F)(F)F)cc4[nH]3)c2)cc1`, for which the result in test [1], in test [2], in test [3] and in test [4] was inactive.

With `CCC[C@@H]([C@H](CC(C)C)C(=O)N[C@@H](CCCN=C(N)NS(C)(=O)=O)C(=O)Nc1nccs1)N(O)C=O`, the outcome in test [1], in test [2], in test [3] and in test [4] was inactive.

Turning to `C=CC[C@@H](C[C@H](O)[C@H](Cc1ccccc1)NC(=O)c1ccc(-n2cccn2)cc1)C(=O)NC1CCCCC1`, the outcome in test [1], in test [2], in test [3] and in test [4] was inactive.

As for `COc1ccc(Nc2nc(N/N=C/c3ccc(O)cc3)nc(Nc3ccc([N+](=O)[O-])cc3)n2)cc1`, the outcome in test [1], in test [2], in test [3] and in test [4] was inactive.

Consider `CNC1C(O)C(OC2C(N)CC(N)C(OC3OC(CN)=CCC3N)C2O)OCC1(C)O` (stereo not drawn), for which the fluorescence slope change in test [5] was 28.9% (inactive). The survival in test [6] is 9.33 (inactive). In test [7], the parasite load remaining is 81.3% (inactive) and the viability was 80.5%. Besides, in test [8], the inhibition was 0.544% (inactive).

Consider `C=CC[C@@H](C[C@H](O)[C@H](Cc1ccccc1)NC(=O)c1ccc(-c2cccnn2)cc1)C(=O)NC1CCCCC1`, for which the result in test [1], in test [2], in test [3] and in test [4] was inactive.

Turning to `O=C(CSc1cccc[n+]1[O-])c1ccc(Cc2ncc(C(F)(F)F)cc2Cl)s1`, the outcome in test [1], in test [2], in test [3] and in test [4] was inactive.

For the compound `O=[N+]([O-])c1ccc(-c2nc3ccc(C4=N[C@@H]5CCCC[C@@H]5N4)cc3[nH]2)cc1`, the result in test [1], in test [2], in test [3] and in test [4] was inactive.

Turning to `CN(C)CCCOc1ccc(-c2nc(-c3ccc4c(c3)CC/C4=N\O)c(-c3ccncc3)[nH]2)cc1`, the outcome in test [1], in test [2], in test [3] and in test [4] was inactive.

For `CC[C@@H]([C@H](CC(C)C)C(=O)N[C@@H](CCCCNC(=O)OCc1ccccc1)C(=O)Nc1ccccn1)N(O)C=O`, the result in test [1], in test [2], in test [3] and in test [4] was inactive.

Turning to `Oc1ccc2ccccc2c1/C=N/Nc1nc(Nc2ccccc2)nc(Nc2ccccc2)n1`, the outcome in test [1], in test [2], in test [3] and in test [4] was inactive.

For `CCCO[C@H](C(=O)OC)[C@H](CC1Cc2ccccc2C1)C(=O)NCCC1=CCCCC1`, the result in test [1], in test [2], in test [3] and in test [4] was inactive.

In the case of `CCN(CC)CCCN=c1ccn(O)c2cc3ccccc3cc12`, the result in test [1], in test [2], in test [3] and in test [4] was inactive.

`O/N=C1\CCc2cc(-c3cc(-c4ccc(OC5CCNCC5)cc4)oc3-c3ccncc3)ccc21`: the result in test [1], in test [2], in test [3] and in test [4] was inactive.

`CCC[C@H](C(=O)NCCc1cccc(OC)c1)N1C(=O)c2c(ccc(OC)c2OC)C1C(=O)Nc1c(C)cccc1C` (stereo partly drawn): the result in test [1], in test [2], in test [3] and in test [4] was inactive.

As to `CC[C@H](C)[C@H](NC(=O)[C@@H](CC1CCCCC1)[C@H](CC)N(O)C=O)C(=O)Nc1ccccn1`, the result in test [1], in test [2], in test [3] and in test [4] was inactive.

For the compound `O=C(N/C=N/c1cc([N+](=O)[O-])c(-c2ccncc2)n1-c1ccccc1)c1cccc(O)c1`, the outcome in test [1], in test [2], in test [3] and in test [4] was inactive.

With `Oc1cccc(-c2nc(-c3cccc(I)c3)c(-c3ccc(-c4[nH]c(-c5cccc(O)c5)nc4-c4cccc(I)c4)cc3)[nH]2)c1`, the result in test [1], in test [2], in test [3] and in test [4] was inactive.

Turning to `CO[C@@H]1[C@@H](OC2OC(C)C(OC3CC(C)(O)C(O)C(C)O3)C(N(C)C)C2O)[C@@H](CC=O)C[C@@H](C)[C@@H](OC2CCC(N(C)C)C(C)O2)/C=C/C=C/C[C@@H](C)OC(=O)C[C@H]1O` (stereo partly drawn), in test [5], the fluorescence slope change is 23.5% (inactive). In test [8], the inhibition is 5.19% (inactive).

These data come from PubChem BioAssay.
